Most compounds without a hit are left out; they make up all but 1.6% or so of the library.
KCNQ2 block: rat KCNQ2 potassium channel inhibitors, primary screen, cell-based, CHO-K1, FluxOR thallium flux, B-score | actives 1.1% (n = 310,000) | Potassium voltage-gated channel subfamily KQT member 2 (Rattus norvegicus), O88943 | 20 min; active compounds read low | AID 2156, 2009 | B-score at 10 µM;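 active = fluorescence ratio B-score at most minus 3 library SDs, with starting brightness B-score within 2 library SDs, cut at about -5.5 in these data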
Target sequence (O88943 whole entry, looked up): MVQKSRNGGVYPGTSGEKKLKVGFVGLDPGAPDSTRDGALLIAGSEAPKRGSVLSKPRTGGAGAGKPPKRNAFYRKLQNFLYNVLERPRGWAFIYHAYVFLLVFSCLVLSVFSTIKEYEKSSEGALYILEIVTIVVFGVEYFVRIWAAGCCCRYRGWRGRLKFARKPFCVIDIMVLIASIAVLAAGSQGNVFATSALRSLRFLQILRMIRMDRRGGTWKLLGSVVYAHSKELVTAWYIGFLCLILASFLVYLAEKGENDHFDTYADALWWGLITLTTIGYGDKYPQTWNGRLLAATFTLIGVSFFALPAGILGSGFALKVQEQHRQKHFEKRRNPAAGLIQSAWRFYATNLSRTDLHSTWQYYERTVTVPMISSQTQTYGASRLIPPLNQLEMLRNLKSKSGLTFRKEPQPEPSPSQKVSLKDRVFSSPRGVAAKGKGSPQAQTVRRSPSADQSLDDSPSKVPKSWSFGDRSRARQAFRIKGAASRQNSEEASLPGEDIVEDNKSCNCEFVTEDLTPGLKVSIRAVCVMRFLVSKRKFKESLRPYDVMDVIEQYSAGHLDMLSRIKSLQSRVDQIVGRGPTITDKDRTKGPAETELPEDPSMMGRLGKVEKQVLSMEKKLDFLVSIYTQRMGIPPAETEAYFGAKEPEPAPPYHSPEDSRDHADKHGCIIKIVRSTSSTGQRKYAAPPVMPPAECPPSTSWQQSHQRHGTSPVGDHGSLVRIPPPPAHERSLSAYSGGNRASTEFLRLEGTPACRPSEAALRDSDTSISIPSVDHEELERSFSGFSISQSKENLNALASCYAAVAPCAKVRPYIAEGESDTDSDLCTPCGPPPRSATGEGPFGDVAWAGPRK
KCNQ2 pot: potentiators of rat KCNQ2 potassium channel. Potassium voltage-gated channel subfamily KQT member 2 (Rattus norvegicus), O88943. B-score at 10 µM. CHO-K1 KCNQ2, FluxOR thallium flux fluorescence; active compounds read high. actives 0.54% (n = 310,000). AID 2239, 2010;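 active = fluorescence ratio B-score at least 3 SD of library B-scores, with initial fluorescence B-score within 3 of them, cut at about 5.3 in these data; same plate scores as AID 2156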;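 note: B-score of peak minus minimum over baseline fluorescence ratio after K+ and Tl+ stimulus; positive B-score means potentiation of KCNQ2 with more thallium influx and brighter signal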
Large screens that a line does not name were inactive.

O=C(N/N=C/c1ccco1)C1CC1c1ccccc1 (stereo not drawn)	KCNQ2 pot 20
Cc1cccc(C(=O)NCC(=O)OCC(=O)N(C)CC(=O)Nc2ccc(F)cc2)c1	none
COc1ccc(-c2noc(CCC(=O)NCCc3ccccc3)n2)cc1OC	none
CCCCCc1ccc(C(=O)CCCC)c(=S)[nH]1	KCNQ2 pot 8
O=C(Nc1cccc(C(F)(F)F)c1)c1cccnc1N1CCN(c2ccccc2)CC1	KCNQ2 block -7
COc1ccc([N+](=O)[O-])cc1/C=N/NC(=O)Cc1ccccc1	KCNQ2 pot 6
Cc1ccccc1CS(=O)(=O)c1nnc([C@H](CC(C)C)NC(=O)OC(C)(C)C)o1	KCNQ2 block -5.58
Cc1ccc(C)c(SCC(=O)OCC(=O)NCCNC(=O)COC(=O)CSc2cc(C)ccc2C)c1	none
Cc1cccc(N2CCN(C(=O)c3ccc4c(c3)c(C)c(C)n4C)CC2C)c1 (stereo not drawn)	KCNQ2 block -6.1
O=C(NC(Cc1ccccc1)C(=O)O)/C(=C/c1ccc(Br)cc1)NC(=O)c1ccc(Br)o1 (stereo not drawn)	none (no result: KCNQ2 pot)
COP(=O)(OC)c1nc(-c2cccc3ccccc23)oc1N1CCCCC1	none (no result: KCNQ2 pot)
CCc1ccc(/C=C2/C(=O)N(C)C(=S)N2CC(=O)OC)s1	KCNQ2 block -6
CNc1nc(N)c(C(=O)C23CC4CC(CC(C4)C2)C3)s1	none (no result: KCNQ2 pot)
CCC(CC)COC(=O)C(C#N)c1nc2ccccc2nc1N1CCN(CC)CC1 (stereo not drawn)	none (no result: KCNQ2 pot)
C/C(=C\C(=O)c1ccc(Br)cc1)Nc1cccc(Cl)c1	KCNQ2 block -6.19
CC(C)CC(NC(=O)C1CCC(C)CC1)C(=O)NCc1ccco1 (stereo not drawn)	none (no result: KCNQ2 pot)
CC12CCC(C(=O)N3CCC(Cc4ccccc4)CC3)(C(=O)C1=O)C2(C)C (stereo not drawn)	none (no result: KCNQ2 pot)
O=C1NC2(Nc3ccccc31)C(=O)Nc1ccc(Br)cc12 (stereo not drawn)	KCNQ2 block -6.2
Cc1ccc(-n2nc3c(c2NC(=O)c2c(-c4ccccc4Cl)noc2C)CSC3)cc1	KCNQ2 block -7.4
CCOc1ccc(NS(=O)(=O)c2ccc(NC(C)=O)c(OC)c2)cc1	none (no result: KCNQ2 pot)
CCn1cnc2c1c(=O)n(Cc1cccc([N+](=O)[O-])c1)c(=O)n2Cc1ccccc1	none
CC(C)Cc1ccc(CN2CCCC(NC(=O)CSc3nncn3C)C2)cc1 (stereo not drawn)	none (no result: KCNQ2 pot)
COc1ccc(C(=O)Nc2cccc3ccccc23)cc1	none (no result: KCNQ2 pot)
O=C1NC(Cc2c[nH]c3ccccc23)C(=O)N1Cc1ccccc1 (stereo not drawn)	none (no result: KCNQ2 pot)
COc1ccccc1OCC(=O)N(Cc1nc(-c2ccc(Cl)cc2)no1)C(C)C	none (no result: KCNQ2 pot)
COc1ccccc1CN(C)C(=O)c1cc(-c2cc(OC)c(OC)c(OC)c2)nc2ccccc12	none (no result: KCNQ2 pot)
CC1(C)Cc2ccccc2-c2nc(-c3ccccc3)oc(=O)c21	KCNQ2 block -7.9
O=C(CSc1cn(CCNC(=O)c2ccccc2F)c2ccccc12)NCC1CCCO1 (stereo not drawn)	none
COc1ccc(COC(=O)c2sc3nc4n(c(=O)c3c2C)CCC4)cc1	none (no result: KCNQ2 pot)
CCOc1ccc(NC(=O)CN(C)C(=O)c2ccc(-c3ccc(C(C)=O)cc3)o2)cc1OCC	none
CN(C)C(=O)COc1ncnc2scc(-c3ccc(F)cc3)c12	none (no result: KCNQ2 pot)
CCN1C(=O)[C@H]2[C@@H](c3ccc(-c4ccccc4)cc3)N3CCCC[C@@]3(C(=O)OC)[C@H]2C1=O	none (no result: KCNQ2 pot)
Nc1ccc(NC(=O)c2cccc(C(=O)Nc3ccc(N)cc3Cl)c2)c(Cl)c1	none
O=C(/C(=C/c1ccc(Cl)cc1)c1nc2ccccc2[nH]1)c1cccs1	KCNQ2 block -6.3
O=C(COC(=O)c1c(Cl)cccc1Cl)Nc1cc(Cl)ccc1Oc1ccccc1	none (no result: KCNQ2 pot)
O=C(NC(Cc1ccccc1)C(=O)N1CCc2ccccc2C1)c1ccccc1 (stereo not drawn)	KCNQ2 block -6.3
N#C/C(=C/c1ccc(N2CCCCCC2)o1)c1ccc(F)cc1	KCNQ2 block -7
Cc1ccc(CN(Cc2ccccn2)C(=O)Nc2ccc(C)c(C)c2)cc1	KCNQ2 block -6.8
Cc1ccc(C)c(OCc2cc(C(=O)NC(c3ccccn3)C(F)(F)F)no2)c1 (stereo not drawn)	none (no result: KCNQ2 pot)
O=C(CN1CCN(c2ccccn2)CC1)Nc1cccc(Cl)c1Cl	KCNQ2 block -7.24
CCCCN(CCCC)C(=O)C1(P(=O)(c2ccccc2)c2ccccc2)CCC1	KCNQ2 block -6.2
COc1cc(OC)cc(-c2nnc(Nc3nc4c(F)cccc4s3)o2)c1	none
CCOC(=O)N1c2ccccc2Sc2ccccc21	none (no result: KCNQ2 pot)
CCN1CCN(C(=O)NCc2ccccc2)CC1	none
CCOC(=O)Cn1nnc2c(sc3nc4c(c(-c5ccc(Cl)cc5)c32)CCC4)c1=O	KCNQ2 block -6.7
Cc1cccc(C(=O)NC(=S)N2CCc3ccccc3C2)c1	KCNQ2 pot 8.4
Cc1ccccc1C(=O)Nc1ccnn1C1CCN(C2CCSCC2)CC1	none (no result: KCNQ2 pot)
COc1ccc(OC)c(NC(=O)Nc2ccc(O)c3ccccc23)c1	none (no result: KCNQ2 pot)
COc1cc(/C=C(/NC(=O)c2ccccc2)C(=O)Nc2ccccc2)c([N+](=O)[O-])cc1OC	KCNQ2 block -6.6
CN(/N=C/c1cc(Br)cc(Br)c1O)c1ccccc1	none (no result: KCNQ2 pot)
Cc1nn(C(C)C(=O)N2CCCC2)c(=O)c2nn(-c3ccccc3)c(C)c12 (stereo not drawn)	none
CCOC(=O)CN1C(=O)NC(C)(c2ccc(OC(F)F)cc2)C1=O (stereo not drawn)	none (no result: KCNQ2 pot)
CCCCn1c(N)c(N(CC(C)C)C(=O)c2ccc(C)c(S(=O)(=O)N3CCCCC3)c2)c(=O)[nH]c1=O	none (no result: KCNQ2 pot)
COCC(=O)Nc1sc2c(c1C(=O)OC)CCCC2	none (no result: KCNQ2 pot)
O=C(Nc1ccc(NC(=O)C2CC2)cc1)c1cccs1	none (no result: KCNQ2 pot)
CCOC(=O)c1ccc(N=c2sc(C(=O)OC)cc(=O)n2Cc2ccc3c(c2)OCO3)cc1	KCNQ2 block -5.94
COC(=O)c1cc(C)sc1NC(=O)CSc1ncccn1	none (no result: KCNQ2 pot)
CCc1ccc(NC(=O)C(=O)NNC(=O)COc2cccc(OC)c2)cc1	KCNQ2 pot 6
COc1ccccc1CNCc1cc(OC)c(OC)cc1OC	none
Cc1c(C(=O)N2CCCC2)c(S(=O)(=O)Nc2cccc(Br)c2)c(C)n1C	none
Cc1cccc(-c2cc(C(=O)N/N=C/c3cccnc3)c3ccccc3n2)c1	none (no result: KCNQ2 pot)
COc1ccccc1CNC(=O)COC(=O)CSc1ccc(Cl)cc1	none (no result: KCNQ2 pot)
COCCN(C(=O)CSc1nnc(-c2cccc(OC)c2)n1C)c1c(N)n(Cc2ccccc2)c(=O)[nH]c1=O	none (no result: KCNQ2 pot)
Cn1cc(CNC(=O)/C=C/c2ccc(Cl)cc2)cn1	none
O=C(OCc1nnc(-c2ccccc2)o1)c1cn(-c2ccccc2)nc1-c1ccccc1	KCNQ2 block -6.2
CCN1/C(=C/c2ccc3ccccc3[n+]2CCCS(=O)(=O)[O-])C=Cc2cc(C)ccc21	none
C/C(=C\C(=O)c1ccc(Cl)cc1)Nc1ccc(Br)cc1	KCNQ2 block -5.95
CCC(=O)NC(C)C(c1cccs1)N1CCN(c2ccccc2)CC1 (stereo not drawn)	none
C1=C(CCNCC2CC2)CCCC1	none
Cc1cccc2nc(C(F)(F)F)nc(=O)n12	none
COc1ccccc1CNC(=O)C(C)c1ccc([N+](=O)[O-])cc1 (stereo not drawn)	none (no result: KCNQ2 pot)

Screening results from PubChem BioAssay.
